What all share (test): PBM binding z-score (relative to random genomic background probes); higher = stronger binding; sequences stand for … in GC…GCGATTGACAGCGTAGAATGAAGG
Test [1] concerns FXR:RXRa (NR concentration 270 nM, RXRa partner concentration 90 nM). Put shortly:
(§1)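 On custom Agilent 4×180K arrays, double-stranded probes with 34-nt variable regions carried direct-repeat seeds, single-nucleotide variants, half-site ablations or random human genomic background. Ligand-free nuclear receptor dimers were applied for 1 h, and binding was read with antibodies against each partner (one per run). Binding z-scores come from regression-normalized fluorescence, with the random background probes as reference.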

Test [2] concerns LXRa:RXRa (NR concentration 270 nM, RXRa partner concentration 90 nM). Summed up:
as §1

The test system of test [3] is LXRa homodimer (NR concentration 270 nM). Summed up:
as §1

Test [4] concerns LXRb:RXRa (NR concentration 270 nM, RXRa partner concentration 90 nM). Summed up: as §1
Test [5] concerns LXRb homodimer (NR concentration 270 nM). Summed up:
as §1

Test [6] deals with PPARa:RXRa (NR concentration 270 nM, RXRa partner concentration 90 nM). Put shortly:
as §1

The test system of test [7] is PPARg:RXRa (NR concentration 180 nM, RXRa partner concentration 90 nM). Put shortly:
as §1

The subject of test [8] is PPARg:RXRa 270nM:90nM, anti-RXR (NR concentration 270 nM, RXRa partner concentration 90 nM). Put shortly: as §1
For test [9], the system named is PPARg:RXRa 30nM:10nM, anti-RXR (NR concentration 30 nM, RXRa partner concentration 10 nM). Summed up: as §1
The test system of test [10] is PPARg:RXRa 90nM:30nM, anti-RXR (NR concentration 90 nM, RXRa partner concentration 30 nM). Put shortly: as §1
Test [11] relates to PPARg:RXRa DBDmut IVT, anti-RXR (DBD mutation: RXRa K156A/R161A, NR concentration 270 nM, RXRa partner concentration 90 nM). Summed up:
as §1

Test [12] relates to PPARg:RXRa IVT, anti-PPARg (NR concentration 270 nM, RXRa partner concentration 90 nM). Summed up: as §1
For test [13], the system named is PPARg DBDmut:RXRa IVT, anti-PPARg (DBD mutation: PPARg1 K132A/R137A, NR concentration 270 nM, RXRa partner concentration 90 nM). Put shortly:
as §1

The subject of test [14] is PPARg DBDmut IVT, anti-PPARg (DBD mutation: PPARg1 K132A/R137A, NR concentration 270 nM). Put shortly: as §1
In test [15] the test system is PPARg homodimer (NR concentration 180 nM). Put shortly: as §1
Test [16] has as its system PXR:RXRa (NR concentration 270 nM, RXRa partner concentration 90 nM). Summed up: as §1
Test [17] has as its system PXR homodimer (NR concentration 270 nM). Summed up: as §1
The subject of test [18] is RARa:RXR (NR concentration 270 nM, RXRa partner concentration 90 nM). Summed up: as §1
The subject of test [19] is RARa homodimer (NR concentration 270 nM). Summed up: as §1
Test [20] concerns RARb:RXRa (NR concentration 270 nM, RXRa partner concentration 90 nM). Summed up:
as §1

Regarding CAAACTAGGTCACGAAAGGTCAGAGTCGAATGAC, the PBM binding z-score in test [1] is 6.76; in [2] it was 7.61; in test [3] it was 5.28; in test [4], 6.37; in [5], 1.23; in test [6], 5.96. The PBM binding z-score in test [7] was 10.3; in test [8] it was 7.74; in [9], 6.9; in test [10], 8.34; in test [11] it was 8.85; in [12], 9.13. Moreover, the PBM binding z-score in test [13] came to 3.21; in test [14], 1.91; in [15] it was 7.35; in [16], 6.33; in [17] it was 1.71; in test [18], 6.97. Moreover, the figures for the PBM binding z-score in [19] and in test [20] were 5.45 and 5.39, respectively.

As for CATACAGGGTCAGCTAGGCCGGAGTAGGGACGGC, the PBM binding z-score was 4.6 in [1]; 2.61 in test [2]; -0.304 in [3]; 1.86 in test [4]; 0.54 in test [5]; 3.9 in test [6]. Besides, the PBM binding z-score was 2.9 in [7]; 2.96 in test [8]; 0.304 in [9]; 1.69 in [10]; 0.767 in [11]; 2.06 in [12]. Besides, the PBM binding z-score is 0.399 in test [13]; 0.204 in test [14]; 1.63 in test [15]; 1.76 in test [16]; -0.278 in test [17]; 2.9 in [18]. Also, the PBM binding z-score in [19] turned out to be 0.038; in test [20], 3.87.

Turning to ACTAGTTGGTCAGCTGTGGTCACACACAATTCGG, the PBM binding z-score was 0.168 in [1]; -0.0982 in [2]; -0.159 in test [3]; -0.0787 in test [4]; -0.362 in test [5]; 0.0515 in test [6]. Further, the PBM binding z-score is 0.536 in test [7]; 0.0705 in test [8]; -0.147 in [9]; -0.158 in test [10]; 1.14 in [11]; 0.902 in test [12]. Also, the PBM binding z-score in test [13] is 0.0939; in [14] it was 0.115; in test [15], 0.101; in test [16], 0.312; in [17], -0.402; in [18], 0.442. Further, the figures for the PBM binding z-score in test [19] and in test [20] were 0.116 and 1.23, respectively.

As for ACAGACAGGCGATGAAGGTAACTCAGGCTATCAT, the PBM binding z-score in [1] was -0.05; in [2], -0.309; in test [3], -0.155; in test [4], -0.384; in [5], -0.145; in test [6], -0.503. For the same sequence, the PBM binding z-score in test [7] was 0.721; in [8] it was -0.326; in test [9], 0.0512; in [10] it was -0.438; in test [11] it was -0.645; in [12], -0.444. The PBM binding z-score in [13] was -0.214; in test [14] it was 0.247; in test [15], 0.743; in [16] it was -0.467; in test [17], 0.0486; in [18], -0.431. The PBM binding z-score was -0.0743 in test [19] and -0.249 in test [20].

Regarding CCGACTGGGGCAAGGTTTCCATAACGCACAGCCA, the PBM binding z-score is -0.141 in test [1]; -0.322 in [2]; -0.44 in test [3]; -0.321 in [4]; -0.889 in [5]; 0.606 in [6]. Besides, the PBM binding z-score in test [7] was 2.28; in [8] it was 2.75; in test [9] it was 0.608; in test [10] it was 1.97; in [11] it was 2.98; in test [12], 3.2. Also, the PBM binding z-score in [13] was -0.0108; in test [14], -1.24; in [15], 0.216; in test [16], -0.725; in test [17], -0.351; in test [18], -0.351. Further, the results for the PBM binding z-score in test [19] and in test [20] were -0.575 and 0.592, respectively.

In the case of TTACCAAGGTTAAGGTCGTTGATCCCTCTGTAGA, the PBM binding z-score in test [1] is 4.22; in test [2], 4.15; in test [3] it was 0.608; in test [4], 2.66; in test [5], -0.123; in test [6], 3.38. In addition, the PBM binding z-score in test [7] is 1.85; in test [8], 3.34; in test [9] it was 1.44; in test [10] it was 2.99; in test [11], 0.95; in test [12] it was 2.15. Moreover, the PBM binding z-score came to 0.246 in test [13]; 0.342 in test [14]; 1.05 in test [15]; 3.04 in [16]; 1.3 in test [17]; 3.04 in test [18]. The PBM binding z-score in test [19] is -0.0492; in test [20] it was 3.04.

(Values after the supplement of paper PMC6555819.)
